# Out of some 340,000 compounds screened, about 6,200 (1.8%) were called active. A call without a number means that no potency is given here. About 10% were inconclusive and are not listed. The call rests on the fitted dose curve; in most records, active means well fitted activation curve with a large enough effect; inconclusive means small, poorly fitted or top-dose-only effect; inactive means no such curve, though single readings can be large or run the other way. Only a selection was taken, and actives are over-represented in it overall.
# Assay: A quantitative high throughput screen for small molecules that induce DNA re-replication in SW480 colon adenocarcinoma cells. Further: nearly all actives have a fitted effect of over 55% in size.
# Details: Hoechst DNA content imaging, 48 h; series mostly up to 46.1 µM
# Excerpt: H Molecular Libraries Probe Production Network [MLPCN] NIH Chemical Genomics Center [NCGC] MLPCN Grant: Fast Track K99 CA136555 Assay Provider: Melvin DePamphilis, NICHD, NIH Assay Overview Eukaryotic cells normally restrict genome duplication to once per cell division. When this process is aberrant, DNA re-replication occurs when cells reinitiate DNA replication before the first round of replication is complete. DNA re-replication induces the DNA damage response, arrests cell proliferation, and triggers apoptosis. The cell cycle components cyclin A, Cdt-1, Cdc6 and geminin are critical regulators of this process and their misregulation results in DNA re-replication in normal and cancer cells. To identify compounds that induce re-replication in normal cells, an image-based assay was used to measure DNA content of nuclei, as detected by the fluorescent DNA binding dye, Hoechst. Cell nuclei were imaged by a fluorescence scanning plate imager and compounds that induce DNA re-replication were identified by the increase of nuclei with elevated fluorescence intensity
# For screening, 250 cells in 5 uL/well were dispensed into black clear 1536-well plates (Aurora) using a solenoid-based dispenser. Following transfer of 23 nL compound or DMSO vehicle by a pin tool, the plates were incubated 48 hr at 37 C and 5% CO2. After addition of 1 uL/well Hoescht stain, the plates were incubated 40 min at 37 C, 5% CO2 and total intensity of fluorescent objects (nuclei) were enumerated by an Acumen Explorer Ex3 (TTP LabTech) fluorescence scanning plate imager (405 nm excitation, 500-530 nm emission). Keywords: NIH Roadmap, MLPCN, MLI, MLSMR, qHTS, NCGC, DNA replication, cancer
# Potency means the concentration at half of the fitted maximal effect.
Structure (SMILES),Potency,re-replication activation
Cc1ccc(S(=O)(=O)N2CCN(C(=O)c3cc(S(=O)(=O)N4CCOCC4)ccc3F)CC2)cc1,inactive,
C[C@]12CC[C@H](O)CC1=CCC1C2CC[C@@]2(C)C1CC[C@@H]2NC(=O)CCC(=O)O (stereo partly specified),inactive,
CCOC(=O)C1=C(c2ccccc2)NC(=S)NC1c1ccc(Cl)cc1 (stereo unspecified),inactive,
COc1ccc(C(CCN(Cc2ccc(OC)c(OC)c2)C(=O)CCl)c2ccccc2)cc1 (stereo unspecified),23.1 µM (active),
S=c1[nH]c(-c2cccs2)cn1-c1ccccc1,inactive,
COc1cc(OC)cc(-c2cc3ccc(F)cc3cn2)c1,inactive,
COC(=O)c1ccc(CNC(=O)Cn2cc(C)c(=O)[nH]c2=O)cc1,inactive,
CCCNC(=O)c1onc(CSc2ccc(F)cc2)c1C(=O)NC(C)C,inactive,
O=C(Nc1ccc2c(c1)OCO2)C1CC1(Cl)Cl (stereo unspecified),inactive,
C=CCn1c(SCC(=O)NCC2CCCO2)nc2sc(C)c(C)c2c1=O (stereo unspecified),inactive,
NC(=O)c1c(NC(=O)c2ccccc2)sc2c1CCCC2,inactive,
COc1ccccc1N1N=C(c2cccs2)CC1c1ccccc1 (stereo unspecified),2.59 µM (active),
CN1OC(COC(=O)c2ccc(Cl)cc2)CC1c1ccccc1 (stereo unspecified),inactive,
CCOc1cccc(=O)c2c(C)n(CC3CCCO3)c(C)c12 (stereo unspecified),inactive,
Cc1cc(C)nc(N2CCC(C(=O)Nc3ccc4c(c3)OCCO4)CC2)n1,inactive,
Cc1cc(NC(=O)C(C)SCC(=O)Nc2cccc(S(=O)(=O)N3CCCCCC3)c2)no1 (stereo unspecified),inactive,
Cc1ccc(CNC(=O)COC(=O)C2CCC2)cc1,inactive,
Cc1ccc(NC(=O)C(C)OC(=O)C2CC3CCCC(C2)C3=O)cc1S(=O)(=O)N1CCOCC1 (stereo unspecified),inactive,
CCOC(=O)[C@H]1[C@H]2COc3cc(OC)ccc3[C@@H]2N2C(=O)CN(Cc3ccc(Cl)cc3)C(=O)[C@@]12C,inactive,
O=C(NCc1ccc2c(c1)OCO2)c1cc(F)c(F)cc1Cl,inactive,
Cc1ccc(SC(CC(=O)c2ccc(C(C)(C)C)cc2)C(=O)O)cc1 (stereo unspecified),20.6 µM (active),

Structure (SMILES),Potency,re-replication activation
COc1ccc(CCC(=O)Nc2ccc(Cl)c(S(=O)(=O)N3CCOCC3)c2)cc1OC,inactive,
CN(C)c1nc(NN)nc(Nc2ccc(F)cc2)n1,inactive,
COc1cc(C#Cc2ccc3cc(CCCO)oc(=O)c3c2)cc(OC)c1,3.26 µM (active),
CC(C)c1nc2ccc(C(=O)O)cc2[nH]1,inactive,
C[C@@H]1NS(=O)(=O)c2cc(Cl)ccc2O[C@@H]1c1ccccc1,inactive,
O=C(Nc1ccc(Cl)cc1)C1c2cccc[n+]2CC(=O)N1Cc1ccc2c(c1)OCO2 (stereo unspecified),23.1 µM (active),
Cc1ccc(C(=O)NCC(=O)NC2CC2)cc1,inactive,
CCOc1ccccc1NC(=O)CCc1ccc(C)o1,inactive,
Cc1csc(NC(=O)c2ccc(-c3ccc(Cl)cc3Cl)o2)n1,13 µM (active),
CCC(C)C1(C2CCCC2)NC(=O)NC1=O (stereo unspecified),inactive,
COc1cc2cc(C(=O)N/N=C/c3cccc(OC)c3OC)[nH]c2cc1OC,inactive,
Cc1cccn2c(=O)c3cc(C(=O)NCCN4CCOCC4)c(=N)n(Cc4cccnc4)c3nc12,4.11 µM (active),
CN(C(=O)c1cccc(NC(=O)Cc2ccc(NC(=O)C3CCN(C(=O)C4CCCCC4)CC3)cc2)c1)C1CCC1,,10.8% [at 9.22 µM] (inactive)
OC(COc1ccccc1)CN1CCN(c2cccc(Cl)c2)CC1 (stereo unspecified),inactive,
COc1cccc(NC(=O)COC(=O)c2ccc3ccccc3n2)c1,inactive,
N#Cc1c(N)n(CCOC(=O)c2ccc(Cl)cc2)c2nc3ccccc3nc12,20.6 µM (active),
O=C(/C(=C/c1cccc(Cl)c1)c1nc2ccccc2[nH]1)c1ccccc1,18.4 µM (active),
CCOc1ccc2ccccc2c1/C=N/NC(=O)c1c(C)cc(C)[nH]c1=O,23.1 µM (active),
Cc1ccnc(SCC(=O)Nc2cccc(S(=O)(=O)N3CCOCC3)c2)n1,inactive,
COC1=CC(=O)OC(c2ccc(OC)cc2)C1 (stereo unspecified),inactive,
COc1cccc(OC)c1C(=O)Nc1sc2c(c1C(N)=O)CCCC2,inactive,

Structure (SMILES),Potency,re-replication activation
O=[N+]([O-])c1ccccc1/C=C/CN1CCC(O)CC1,inactive,
Cc1cc(C#N)c(SCC(N)=O)nc1-c1ccc(F)cc1,inactive,
COc1ccc(Nc2cc(C)nc(-n3nc(C)cc3C)n2)cc1,7.31 µM (active),
COc1ccc(C(=O)Nc2ncc3c(n2)-c2ccccc2CC3)cc1,inactive,
O=C(Cc1ccc(NC(=O)C2CCCN(C(=O)C3CCCCC3)C2)cc1)Nc1cccc(C(=O)N2CCCCC2)c1 (stereo unspecified),,5.52% [at 9.22 µM] (inactive)
NC(=O)C1(Nc2ccccc2Cl)CCCC1,inactive,
Oc1c(C(c2ccccn2)N2CCOCC2)ccc2cccnc12 (stereo unspecified),inactive,
Cc1ccc(CCNC(=O)c2ccc3nc4ccccc4c(=O)n3c2)cc1,inactive,
COc1ccc(CC(=O)N/N=C/c2cc([N+](=O)[O-])cc(Br)c2O)cc1,inactive,
C#CCOCCOCCOCCNc1nc(N2CCN(C(=O)[C@H](CO)n3cc([C@@H](N)C(C)C)nn3)CC2)nc(N2CCN(C(=O)[C@H](CCC(=O)O)n3cc([C@@H](N)[C@H](C)CC)nn3)CC2)n1,inactive,
C#CCOCCOCCOCCNc1nc(N2CCOCC2)nc(N2CCN(C(=O)[C@H](Cc3ccc(O)cc3)n3cc(CCO)nn3)CC2)n1,inactive,
Nc1ncnc2c1cnn2C1CC(O)C(CO)O1 (stereo unspecified),inactive,
O=C(N/N=C/c1cc2c(cc1Br)OCO2)C1COc2ccccc2O1 (stereo unspecified),inactive,
CC1=CC(C)(C)Nc2ccc(OC(=O)CN3C(=O)C4CCCCC4C3=O)cc21 (stereo unspecified),20.6 µM (active),
O=C(NNC(=O)c1ccc2ccccc2c1)c1ccc(Cl)cc1,inactive,
O=C(OCC(=O)N1CCN(c2ccccc2)CC1)c1ccc([N+](=O)[O-])s1,inactive,
COc1ccc(/C=N/NS(=O)(=O)c2ccc(NC(C)=O)cc2)cc1,inactive,
O=C(Nc1cccc(Br)c1)C1CC(=O)N(C2CCCC2)C1 (stereo unspecified),inactive,
CN1C=CC=C/C1=C1\SC(=S)N(Cc2ccccc2)C1=O,23.1 µM (active),

# Reference: PubChem BioAssay AID624297 (National Center for Advancing Translational Sciences (NCATS), 2012)
